From the antibiotic and cytotoxicity screens of Wong et al. (2023) come the findings set out here.

Hit rate of the full screen: of about 39,000 compounds, about 3,300 (8.5%) were called active. The sample holds actives, similar compounds and a random draw of the others, so the mix is not that of the screen.

This test concerns HepG2. Nature of the test: cytotoxicity call (relative viability < 0.9). To be noted: 10 µM.
Consider `Cc1ccc(S(=O)(=O)Nc2ccc3c(c2)CC(=O)N([C@@H](C)CO)C[C@@H](C)[C@@H](CN(C)S(=O)(=O)c2cn(C)cn2)O3)cc1`, for which the cytotoxicity call was “inactive”. Next, `CC(C)NC(=O)N(C)C[C@@H]1OCCCC[C@@H](C)Oc2ccc(NC(=O)Nc3ccccc3)cc2C(=O)N([C@@H](C)CO)C[C@H]1C`: “inactive”; `COc1ccc2c3c(n(c2c1)C)[C@H](CO)N(C[C@]13CCN(CC1)Cc1cccc(c1)F)C(=O)Nc1ccc(cc1)F`: “active”; `COc1cccc([C@@H](NC(=O)C2CCN(Cc3ccc(Oc4ccccc4)cc3)CC2)c2ccccn2)c1`: “inactive”.

On to `C[C@H]1CN([C@@H](C)CO)C(=O)c2cc(NC(=O)Nc3ccccc3)ccc2O[C@H]1CN(C)Cc1ccc(Cl)c(Cl)c1`, for which the cytotoxicity call is “active”. Next, `Cc1noc(C)c1NC(=O)N[C@H]1CC[C@H](CC(=O)N2CCN(C)CC2)O[C@@H]1CO`: “inactive”; `CC(C)CS(=O)(=O)N1C[C@H]2C[C@H](C(=O)N3CCOCC3)[C@@H](C1)O2`: “inactive”. Under `OC[C@@H]1CCCCN1` stands “inactive”. Take `CCOC(=O)CCn1cc(F)c(=O)[nH]c1=O`: the cytotoxicity call was “inactive”. As for `O=S(=O)([O-])c1cc(I)c(O)c2ncccc12.[Na+]`, the cytotoxicity call is “active”. Under `C[C@H]1CN([C@@H](C)CO)C(=O)CCCn2cc(nn2)CO[C@@H]1CN(C)C(=O)c1ccc(N2CCN(C)CC2)cc1` stands “active”; under `COC(=O)CCCCCNc1n[nH]c(=O)[nH]c1=O`, “inactive”. Next, `Cc1cc(-c2ccc3ccccc3n2)nc2ccc3ccccc3c12`: “inactive”. `CO[C@H]1O[C@H](CO)[C@@H](OC(=O)Nc2ccc3c(c2)OCO3)[C@H](OC(=O)Nc2ccc3c(c2)OCO3)[C@@H]1OC(=O)Nc1ccc2c(c1)OCO2`: the cytotoxicity call was “active”. As for `COc1ccc(S(=O)(=O)N[C@H]2CC[C@@H](CCNC(=O)CN3CCOCC3)O[C@H]2CO)cc1`, the cytotoxicity call is “inactive”. Under `C[C@H]1CN([C@@H](C)CO)C(=O)c2ccccc2-c2ccccc2CO[C@H]1CN(C)C(=O)Nc1ccc(F)cc1` stands “inactive”. Next, `O=C(CCCCCCC(=O)Nc1ccc([C@H]2O[C@@H](CN3CCCCCCC3)C[C@H](c3ccccc3)O2)cc1)NO`: “inactive”. Next, `C[C@H](NC(=O)C[C@H]1C[C@H]2c3cc(NC(=O)Nc4ccc(C(F)(F)F)cc4)ccc3O[C@H]2[C@@H](CO)O1)c1ccccc1`: “inactive”.

For `C=CCC[C@H](Cc1ccc(F)cc1)C(=O)OC[C@@H](NC(=O)[C@@H](CC=C)CC(=O)N(CCO)Cc1ccccc1)c1ccccc1`, the cytotoxicity call is “inactive”.

Regarding `C[C@@H]1CCCCO[C@@H](CN(C)C(=O)Nc2ccc3c(c2)OCO3)[C@H](C)CN([C@H](C)CO)C(=O)c2cc(NC(=O)NC3CCCCC3)ccc2O1`, the cytotoxicity call is “inactive”. In the case of `C[C@H](CO)N1C[C@H](C)[C@H](CN(C)C(=O)Nc2ccc(F)cc2)Oc2ncc(C#Cc3ccc(C(F)(F)F)cc3)cc2C1=O`, the cytotoxicity call is “inactive”.

As for `COc1cc(C[C@H]2CO[C@H](c3ccc(O)c(OC)c3)[C@@H]2CO[C@H]2O[C@@H](CO)[C@@H](O)[C@@H](O)[C@@H]2O)ccc1O`, the cytotoxicity call was “active”. Next, `C[C@@H]1CN([C@@H](C)CO)C(=O)c2cc(NS(=O)(=O)c3ccc(Cl)cc3)ccc2O[C@@H](C)CCCCO[C@H]1CN(C)Cc1ccc(C(=O)O)cc1`: “inactive”; `CCC(=O)N(C)C[C@@H]1Oc2ncc(C#C[C@H](C)O)cc2C(=O)N([C@@H](C)CO)C[C@H]1C`: “inactive”; `C[C@H]1CCCCO[C@H](CN(C)C(=O)CCC(F)(F)F)[C@@H](C)CN([C@@H](C)CO)C(=O)c2cc(NC(=O)Cc3ccccc3)ccc2O1`: “active”. Consider `O=C(C[C@@H]1C[C@H]2c3cc(NC(=O)C4CCOCC4)ccc3O[C@H]2[C@@H](CO)O1)NCc1ccc2c(c1)OCO2`, for which the cytotoxicity call is “inactive”. Under `COc1ccc(CN(C)C[C@H]2OCCCC[C@H](C)Oc3ccc(NC(=O)Nc4ccccc4)cc3C(=O)N([C@@H](C)CO)C[C@@H]2C)cc1` stands “inactive”; under `C[C@H]1CN([C@@H](C)CO)C(=O)c2cccc(NS(=O)(=O)c3ccc(F)cc3)c2O[C@@H]1CN(C)C(=O)Nc1ccc(C(F)(F)F)cc1`, “inactive”. Under `C[C@]1(C(=O)NCC(F)(F)F)c2ccccc2C(=O)N(Cc2cc(C(F)(F)F)cc(C(F)(F)F)c2)[C@H]1c1ccc(CO)cc1` stands “inactive”; under `COc1ccc(NC(=O)Nc2ccc3c(c2)C(=O)N([C@H](C)CO)C[C@H](C)[C@@H](CN(C)S(=O)(=O)c2ccc(C)cc2)OCCCC[C@H](C)O3)cc1`, “inactive”. Under `COc1ccccc1CNS(C)(=O)=O` stands “inactive”.

As to `COc1ccccc1NC(=O)N(C)C[C@@H]1Oc2ncc(C#CCN(C)C)cc2C(=O)N([C@H](C)CO)C[C@@H]1C`, the cytotoxicity call was “inactive”. Under `CCO[C@@H]1OC(C(=O)N2CCN(Cc3ccccc3)CC2)=C[C@H](c2ccc(Br)cc2)[C@H]1CCCOC(=O)NCCCCCC(=O)NO` stands “inactive”. Next, `CCOC(=O)[C@H]1C/C=C/C[C@H](C(=O)OCC)C(=O)O[C@H]2[C@@H](OC)O[C@H](CO)[C@@H](OC(=O)c3ccc(Br)cc3)[C@@H]2OC1=O`: “inactive”. Next, `NC(=O)c1ccc2nc(-c3ccc(C4(N)CCC4)cc3)c(-c3ccccc3)n2n1`: “inactive”; `Cc1ccc(S(=O)(=O)[N-]Cl)cc1.[Na+]`: “inactive”.

Turning to `C[C@@H]1CCCCO[C@@H](CN(C)C(=O)NC2CCCCC2)[C@H](C)CN([C@H](C)CO)C(=O)c2cc(NS(=O)(=O)c3ccccc3)ccc2O1`, the cytotoxicity call was “inactive”. Take `C[C@H]1CN([C@@H](C)CO)C(=O)c2cc(NS(=O)(=O)c3ccc(Cl)cc3)ccc2O[C@@H]1CN(C)Cc1ccc(-c2ccccc2)cc1`: the cytotoxicity call is “inactive”. Under `C[C@@H]1CN([C@H](C)CO)C(=O)c2cccc(NS(=O)(=O)c3cn(C)cn3)c2O[C@@H]1CN(C)C(=O)Nc1ccc(F)cc1` stands “inactive”. On to `O=C(C[C@H]1CC[C@@H]2[C@H](COC[C@@H](O)CN2Cc2cc(F)ccc2F)O1)N[C@H]1CCN(Cc2ccccc2)C1`, for which the cytotoxicity call is “active”. Regarding `COc1ccc(S(=O)(=O)N(C)C[C@H]2OCCCC[C@H](C)Oc3ccc(NC(=O)c4ccccc4)cc3C(=O)N([C@H](C)CO)C[C@@H]2C)cc1`, the cytotoxicity call was “inactive”. As to `C[C@@H](O)CNC(=O)C(=O)NC(C)(C)C`, the cytotoxicity call is “inactive”. Under `Cc1ccc(S[C@]2(C(=O)NC(C)C)CC(=O)N(Cc3ccccc3Cl)[C@@H]2c2ccc(CO)cc2)cc1` stands “inactive”; under `O=C(C1=C[C@H](c2coc3ccccc3c2=O)C[C@H](OCc2ccc(CO)cc2)O1)N1CCCCCCC1`, “inactive”. Under `C=CCC[C@H](Cc1ccc(F)cc1)C(=O)O[C@@H](CNC(=O)[C@@H](CC=C)CC(=O)N(CCO)Cc1ccccc1)c1ccccc1` stands “active”; under `C[C@H](CO)N1C[C@H](C)[C@@H](CN(C)CC2CCCCC2)Oc2ccc(NC(=O)Cc3cn(C)c4ccccc34)cc2CC1=O`, “inactive”.

Take `C[C@H](CO)N1C[C@H](C)[C@@H](CN(C)C(=O)Nc2ccc(C(F)(F)F)cc2)Oc2ncc(/C=C/c3ccccc3)cc2C1=O`: the cytotoxicity call was “inactive”. Under `Cc1noc(C)c1NC(=O)N[C@@H]1C=C[C@H](CC(=O)NCCCN(C)C)O[C@@H]1CO` stands “inactive”; under `C[C@@H]1CN([C@@H](C)CO)C(=O)Cc2cc(NC(=O)Nc3ccc(F)cc3)ccc2O[C@@H]1CN(C)Cc1ccc(-c2ccccc2)cc1`, “active”. Under `C[C@@H]1CN([C@H](C)CO)C(=O)c2cc(NC(=O)NC3CCCCC3)ccc2O[C@@H](C)CCCCO[C@@H]1CN(C)Cc1ccc2c(c1)OCO2` stands “active”; under `CS(=O)(=O)N1CCc2ccc(N)cc2C1`, “inactive”. Under `C[C@@H]1CCCCO[C@@H](CN(C)S(C)(=O)=O)[C@H](C)CN([C@@H](C)CO)C(=O)c2cc(NS(=O)(=O)c3cn(C)cn3)ccc2O1` stands “inactive”; under `C[C@H](CO)N1C[C@H](C)[C@H](CN(C)Cc2ccc(Cl)c(Cl)c2)Oc2ccc(NC(=O)C3CCCCC3)cc2CC1=O`, “inactive”; under `FC(F)(F)c1ccc(CSc2c[nH]c3ccccc23)cc1`, “inactive”. Regarding `COc1ccc(NC(=O)Nc2ccc3c(c2)C(=O)N([C@@H](C)CO)C[C@@H](C)[C@H](CN(C)C(=O)Nc2cccc4ccccc24)OCCCC[C@@H](C)O3)cc1`, the cytotoxicity call is “inactive”. Under `C[C@H](CO)N1C[C@H](C)[C@@H](CN(C)C(=O)Nc2ccc(F)cc2)OCCCC[C@H](C)Oc2ccc(NC(=O)NC3CCCCC3)cc2C1=O` stands “inactive”; under `C[C@@H]1CN([C@@H](C)CO)S(=O)(=O)c2ccc(C#Cc3ccccc3F)cc2O[C@@H]1CN(C)C(=O)Cc1cccnc1`, “active”; under `C[C@@H]1CN([C@@H](C)CO)C(=O)CCCn2nncc2CO[C@H]1CN(C)S(=O)(=O)c1ccc(C#N)cc1`, “inactive”.

On to `C[C@@H]1CN([C@@H](C)CO)C(=O)c2cc(NS(=O)(=O)c3ccc(F)cc3)ccc2O[C@@H](C)CCCCO[C@@H]1CN(C)Cc1ccc(C(F)(F)F)cc1`, for which the cytotoxicity call is “inactive”.

For `C[C@H](CO)N1C[C@H](C)[C@H](CN(C)C(=O)CCC(F)(F)F)OCCCC[C@H](C)Oc2ccc(NC(=O)CCC(F)(F)F)cc2C1=O`, the cytotoxicity call was “inactive”.

Regarding `Cc1ccc(S[C@]2(C(=O)NC3CC3)CC(=O)N(Cc3ccccc3C(F)(F)F)[C@@H]2c2ccc(CO)cc2)cc1`, the cytotoxicity call is “inactive”. Next, `C[C@@H]1CN([C@@H](C)CO)C(=O)c2cccc(NC(=O)Nc3ccccc3)c2O[C@H]1CN(C)Cc1ccc(C(F)(F)F)cc1`: “inactive”; `O=C1CN(S(=O)(=O)Cc2ccccc2)C[C@H]2[C@@H](c3ccc(C#Cc4ccc(F)cc4)cc3)[C@@H](CO)N12`: “inactive”; `C[C@@H]1CN([C@@H](C)CO)C(=O)c2cccc(NC(=O)Nc3cccc4ccccc34)c2O[C@H]1CN(C)S(=O)(=O)c1ccc(OC(F)(F)F)cc1`: “active”. Turning to `NC(=O)NCC#Cc1ccc2c(c1)[C@]1(C(=O)N2)[C@H](c2ccc(OCCO)cc2)N2[C@H](c3ccccc3)[C@H](c3ccccc3)OC(=O)[C@H]2[C@@H]1C(=O)N1CCCCCCC1`, the cytotoxicity call is “inactive”. On to `C[C@@H]1CCCCO[C@H](CN(C)Cc2ccc(C(F)(F)F)cc2)[C@@H](C)CN([C@@H](C)CO)C(=O)c2cc(NC(=O)c3ccncc3)ccc2O1`, for which the cytotoxicity call was “inactive”. Under `CC(C)NC(=O)Nc1ccc2c(c1)CC(=O)N([C@H](C)CO)C[C@H](C)[C@@H](CN(C)S(=O)(=O)c1ccc(Cl)cc1)O2` stands “inactive”. Under `CC(C)NC(=O)N(C)C[C@H]1Oc2ccc(NC(=O)C3CCCCC3)cc2CC(=O)N([C@@H](C)CO)C[C@H]1C` stands “inactive”; under `Cc1ccc(S(=O)(=O)Nc2ccc3c(c2)CC(=O)N([C@H](C)CO)C[C@H](C)[C@H](CN(C)S(=O)(=O)c2cccs2)O3)cc1`, “inactive”; under `CCCN(C)C[C@@H]1Oc2cc(C#Cc3cccc(OC)c3)ccc2S(=O)(=O)N([C@H](C)CO)C[C@@H]1C`, “inactive”. Next, `C[C@H]1CN([C@@H](C)CO)C(=O)c2cc(NC(=O)Cc3cn(C)c4ccccc34)ccc2O[C@@H]1CN(C)C(=O)Nc1cccc2ccccc12`: “inactive”; `C[C@H]1CN([C@@H](C)CO)C(=O)c2cccc(NC(=O)CCCCCC(=O)Nc3ccccc3N)c2O[C@@H]1CN(C)Cc1ccc(Cl)c(Cl)c1`: “active”. Take `COc1ccc(CN(C)C[C@H]2OCCCC[C@@H](C)Oc3ccc(NS(=O)(=O)c4ccc(C)cc4)cc3C(=O)N([C@H](C)CO)C[C@H]2C)cc1`: the cytotoxicity call was “inactive”. Next, `Cc1ccc(S(=O)(=O)n2cc([C@@H]3CC(=O)N(C(=O)OCc4ccccc4)[C@@H]3C(=O)Nc3cccc4cccnc34)c3ccccc32)cc1`: “inactive”.
